This note sets out measurements from PubChem BioAssay (NCATS).

Structures are written as SMILES. “And” between values parts separate entries of the source, which are not always exact repeats. Equal values may be shown once. Records with an inconclusive call do not appear. The source made the active and inactive calls. Unless noted, calls come from the whole dose curve; as a rule, active = well fitted curve in the direction sought with a large enough effect; inconclusive = small, poorly fitted or top-dose-only effect, or another doubt; inactive = no such curve, though single readings can be large; an effect the other way counts as inactive or inconclusive. Some results are limits rather than exact numbers.

Assay [1] in a line: Cell Viability - SK-N-SH (AID 435; calls by dose curve; note: potency is the fitted concentration of half-maximal effect). As to conditions: SK-N-SH neuroblastoma cell viability qHTS. The procedure, abridged: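 qHTS cytotoxicity: CellTiter-Glo ATP luminescence after 40 h compound exposure of human neuroblastoma SK-N-SH cells at 37 °C. AC50 derived by Hill-equation fitting, with DMSO as basal and 100 uM tamoxifen as full inhibition.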
For orientation: In qHTS, concentration-response curves come from the screen itself.

The nature of assay [2]: Cell Viability - N2a (AID 540).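 For activity change, negative = cytotoxicity: plate controls were DMSO alone for no effect and tamoxifen control for full effect.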 Note: nearly all actives have a fitted effect of over 45% in size. Note: potency is the fitted concentration of half-maximal effect. As to conditions: N2a mouse neuroblastoma cell viability; activity change, negative = cytotoxicity: at 92.2 µM (top of the series). The essentials:
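In this qHTS cytotoxicity screen, ATP-dependent luciferase luminescence reports viable N2a cells after a 40 hr compound exposure in complete culture medium. Potencies are AC50 values from standard Hill equation fits.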

Assay [3] can be described thus: Cell Viability - Renal Proximal Tubule (AID 545).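 Note: cells exposed to compound for 40 hours; nearly all actives have a fitted effect of over 40% in size.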 As to conditions: renal proximal tubule cells viability; series mostly up to 91.7 µM. The procedure, abridged: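 Viability taken as intracellular ATP (CellTiter-Glo luminescence) after 40 hr, 37 °C compound treatment of primary proximal tubule cells from rat kidney, 1000 cells/well; Hill-equation fits of qHTS concentration-response data gave AC50.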

Assay [4] can be described thus: Cellular Toxicity (caspase-3) Jurkat (AID 655).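 Note: cells exposed to compound for 16 h at 37 °C before reading.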 The settings on record: Jurkat caspase-3 activation, luminescence; caspase-3 activation: at 92.2 µM (top of the series), DMSO = 0%, tamoxifen = 100%. The procedure, abridged: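 Luminescent Caspase-Glo 3/7 read-out (20 min, room temperature) after 16 h compound treatment at 37 C of 5000 Jurkat cells per well. AC50 derived by Hill-equation fitting, scaled between DMSO basal and 100 uM tamoxifen stimulation.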

The nature of assay [5]: Cellular Toxicity (caspase-3) MRC-5 (AID 659). As to conditions: MRC-5 cells, luminescence, normalized: DMSO 0%, 10 µM staurosporine 100%; series mostly up to 91.7 µM. The procedure, abridged: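 Luminescent Caspase-Glo 3/7 read-out (1 h, room temperature) after a 16 h, 37 °C compound exposure of MRC-5 lung fibroblasts at 1500 cells/well. Concentration-response AC50 from Hill equation; 0% DMSO, 100% 10 uM staurosporine.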

In assay [6] the target is Cytochrome P450 3A4 (Homo sapiens) (UniProt P08684). Briefly: qHTS Assay for Inhibitors and Substrates of Cytochrome P450 3A4 (AID 884). Note: nearly all actives have a fitted effect of over 50% in size. Note: potency is the fitted concentration of half-maximal effect. The settings on record: recombinant CYP3A4, Luciferin-PPXE luminescence; series mostly up to 57.1 µM. The essentials: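 Luminescent readout of luciferin produced by CYP3A4 (20 nM) dealkylation of Luciferin-PPXE, 25 uM (its KM). NADPH-driven reaction ran 60 min at RT after 10 min compound preincubation; data scaled to 57 uM ketoconazole as 100% inhibition.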

Assay [7] is described as follows: Cell Viability - LYMP2-001 (AID 921).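 Note: 0% = DMSO only and full inhibition = tetraoctylammonium bromide control wells; nearly all actives have a fitted effect of over 70% in size.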 The settings on record: LYMP2-001 lymphoblastoid cell viability; series mostly up to 92.2 µM. The essentials: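 Cellular ATP loss read by luciferase luminescence after 24 h compound exposure at 37 C in complete medium. LYMP2-001 lymphoblastoid cells, 2500/well; qHTS concentration-response data fitted with Hill equation for AC50.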

A short description of assay [8]: MultiTox-Fluor Cytotoxicity Assay - LYMP1-002 - Dead Cells (AID 960). Note: nearly all actives have a fitted effect of over 60% in size. Note: potency is the fitted concentration of half-maximal effect. The settings on record: LYMP1-002 lymphoblastoid cells, dead-cell protease fluorescence; series mostly up to 46.1 µM. The procedure, abridged:
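Concentration-dependent increases in membrane-leaked protease activity are quantified in LYMP1-002 cells after 16 hr treatment; values are normalized against DMSO and tetraoctylammonium bromide (15 uM) controls and AC50 derived by Hill modeling.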

Assay [9] can be described thus: Cell Viability - LYMP2-005 (AID 967).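 Note: plate controls were DMSO only for no effect and 92 µM tetraoctylammonium bromide control for full effect.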 As to conditions: LYMP2-005 lymphoblastoid cell viability; series mostly up to 92.2 µM. The essentials: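 LYMP2-005 human lymphoblastoid cells (2500/well) were treated with compounds for 24 h at 37 C. Intracellular ATP was then measured by CellTiter-Glo luminescence after 30 min at room temperature. AC50 values came from Hill-equation fits of qHTS concentration-response data.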

Assay [10] in a line: Cell Viability - LYMP2-015 (AID 971).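 Note: 0% = DMSO only and full effect = 92 µM tetraoctylammonium bromide; nearly all actives have a fitted effect of over 55% in size.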 As to conditions: LYMP2-015 lymphoblastoid cell viability; series mostly up to 92.2 µM. The procedure, abridged: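 AC50 values reflect Hill-model fits of ATP-based luminescence (CellTiter-Glo) from a human lymphoblastoid line, 2500 cells/well, treated 24 hr at 37 C.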
Assay [11] can be described thus: Cell Viability - LYMP2-002 (AID 977).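 Note: plate controls were DMSO only for no effect and 92 µM tetraoctylammonium bromide for full effect.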 The settings on record: LYMP2-002 lymphoblastoid cell viability, qHTS; series mostly up to 92.2 µM. The procedure, abridged: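 Human lymphoblastoid cells (2500/well) in complete medium were preincubated 5 hr at 37 C, then exposed to compounds for 24 hr at 37 C. Intracellular ATP was read by CellTiter-Glo luminescence; AC50 came from Hill-equation concentration-response fits.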

Assay [12] in a line: Cell Viability - LYMP2-010 (AID 981). Note: % is set by controls: 0 for no effect and ±100 for the full control effect; nearly all actives have a fitted effect of over 55% in size. As to conditions: LYMP2-010 lymphoblastoid cell viability, qHTS; series mostly up to 92.2 µM. The essentials: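 This 24 hr viability screen uses LYMP2-010 lymphoblastoid cells, quantifies ATP via luciferase luminescence, and derives AC50 from Hill fits of qHTS concentration-response data.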
Assay [13] is described as follows: Cell Viability - LYMP2-020 (AID 986).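 Note: plate controls were DMSO only for no effect and tetraoctylammonium bromide at 92 µM for full effect; nearly all actives have a fitted effect of over 55% in size.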 As to conditions: series mostly up to 92.2 µM. The procedure, abridged: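 Cells at 2500 per well receive a 24 hr compound exposure at 37 C. Viability is measured as ATP-dependent luciferase luminescence, with AC50 modeled from qHTS concentration-response curves.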
Assay [14] in a line: Cell Viability - LYMP2-022 (AID 987).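 Note: 0% = DMSO alone and full effect = tetraoctylammonium bromide at 92 µM; nearly all actives have a fitted effect of over 55% in size.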 As to conditions: LYMP2-022 lymphoblastoid cell viability; series mostly up to 92.2 µM. The essentials: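 In this qHTS cytotoxicity screen, compound titrations were incubated 24 hr at 37 C with human lymphoblastoid cells in complete medium. Luciferase-based ATP luminescence provided the viability signal.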
Assay [15] is described as follows: qHTS assay for small molecule agonists of retinoid X receptor alpha signaling (AID 588544). As to conditions: HEK293T RXRa-UAS-bla, beta-lactamase reporter, 18 h; 530 nm emission.
Assay [16] deals with Thyroid hormone receptor beta (Homo sapiens) (UniProt P10828). Briefly: qHTS assay for small molecule agonists of thyroid hormone receptor beta signaling (AID 588545; calls by dose curve; note: potency is the fitted concentration of half-maximal effect). The settings on record: TR-UAS-bla GripTite HEK 293, beta-lactamase ratio, agonist mode, 18 h; series mostly up to 76.7 µM. The procedure, abridged: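 HEK 293 TR-UAS-bla; agonist mode; 18 hrs, 37 C; CCF4, ex 405/em 460 and 530 nm; norm. T3 10 nM = 100%, DMSO = 0%; Hill fit → EC50, efficacy.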

A short description of assay [17]: qHTS assay for small molecule antagonists of retinoid X receptor alpha signaling (AID 588546; active = well fitted inhibition curve with a large enough effect in the signal ratio, with a control signal flat, not every such curve was filed as active; the % refers to the signal ratio;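 note: cells stimulated with 9-cis-retinoic acid as agonist; % is set by controls: 0 for no effect and ±100 for the full control effect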). The settings on record: HEK293T RXRa-UAS-bla, beta-lactamase ratio, antagonist mode; measured here: W530 green channel, cytotoxicity proxy. The essentials: (§1)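 Beta-lactamase reporter inhibition, read as CCF4 fluorescence ratio (ex 405, em 460/530 nm) after 2 h at RT. HEK293T UAS-bla cells, 2500/well, were stimulated with 9-cis-RA at 500 or 100 nM final alongside test compound for 18 h at 37 C.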

In assay [18] the target is Retinoic acid receptor RXR-alpha (Homo sapiens) (UniProt P19793). The assay is described as above. The settings on record: HEK293T RXRa-UAS-bla, beta-lactamase ratio, antagonist mode. The essentials: as §1
Assay [19] deals with Thyroid hormone receptor beta (Homo sapiens) (UniProt P10828). Briefly: qHTS assay for small molecule antagonists of thyroid hormone receptor beta signaling (AID 588547; active = well fitted inhibition curve with a large enough effect in the signal ratio, with a control signal flat, not every such curve was filed as active; the % refers to the signal ratio;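 note: cells stimulated with 0.4 nM T3 agonist during compound exposure; % is set by controls: 0 for no effect and ±100 for the full control effect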). As to conditions: TR-UAS-bla HEK293, beta-lactamase ratio, antagonist mode, 18 h. The essentials:
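Inhibition of T3-driven (0.4nM final) beta-lactamase reporter activity was measured over 0.59 nM to 92 uM compound after 18 h at 37 C. The cells were GripTite HEK293 TR-UAS-bla in charcoal/dextran-stripped serum, with CCF4 ratio read-out and IC50 from Hill fits.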

Assay [20] addresses Tumor necrosis factor (Homo sapiens) (UniProt P01375). Briefly: qHTS assay to identify small molecules that stimulate Tumor Necrosis Factor-alpha (TNF-alpha) secretion (AID 651757; active = well fitted curve in the direction sought with a large enough effect in the signal ratio; the % refers to the signal ratio; note: 0% is about no effect). The settings on record: Human cells, HTRF 665/615 ratio; series mostly up to 92.2 µM. The procedure, abridged: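 Using 3000 THP-1 cells per well, compounds and controls were applied for 17 hrs at 37 C. Detection followed with two labeled anti-TNF-alpha antibodies (cryptate donor, XL665 acceptor) for 3 hr at room temperature, measured by TR-FRET.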

Tumor necrosis factor (Homo sapiens), sequence (P01375 whole entry, looked up): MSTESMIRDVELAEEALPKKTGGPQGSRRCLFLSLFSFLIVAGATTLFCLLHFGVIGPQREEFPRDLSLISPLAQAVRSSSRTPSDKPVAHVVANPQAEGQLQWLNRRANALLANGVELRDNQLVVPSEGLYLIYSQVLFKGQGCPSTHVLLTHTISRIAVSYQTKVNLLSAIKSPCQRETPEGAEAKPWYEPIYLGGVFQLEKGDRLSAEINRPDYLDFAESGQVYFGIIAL
Retinoic acid receptor RXR-alpha (Homo sapiens), sequence (P19793 whole entry, looked up): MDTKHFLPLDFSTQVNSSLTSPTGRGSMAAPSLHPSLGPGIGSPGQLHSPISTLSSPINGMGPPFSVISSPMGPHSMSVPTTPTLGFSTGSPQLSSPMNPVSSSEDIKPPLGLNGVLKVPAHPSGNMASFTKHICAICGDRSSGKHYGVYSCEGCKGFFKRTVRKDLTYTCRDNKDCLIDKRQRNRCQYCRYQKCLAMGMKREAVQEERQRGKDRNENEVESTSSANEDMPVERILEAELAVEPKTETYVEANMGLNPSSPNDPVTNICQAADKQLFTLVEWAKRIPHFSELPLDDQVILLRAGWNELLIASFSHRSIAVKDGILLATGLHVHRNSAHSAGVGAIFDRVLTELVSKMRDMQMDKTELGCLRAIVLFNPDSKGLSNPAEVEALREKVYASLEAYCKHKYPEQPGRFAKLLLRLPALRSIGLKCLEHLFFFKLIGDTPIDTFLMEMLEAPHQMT
Thyroid hormone receptor beta (Homo sapiens), sequence (P10828 whole entry, looked up): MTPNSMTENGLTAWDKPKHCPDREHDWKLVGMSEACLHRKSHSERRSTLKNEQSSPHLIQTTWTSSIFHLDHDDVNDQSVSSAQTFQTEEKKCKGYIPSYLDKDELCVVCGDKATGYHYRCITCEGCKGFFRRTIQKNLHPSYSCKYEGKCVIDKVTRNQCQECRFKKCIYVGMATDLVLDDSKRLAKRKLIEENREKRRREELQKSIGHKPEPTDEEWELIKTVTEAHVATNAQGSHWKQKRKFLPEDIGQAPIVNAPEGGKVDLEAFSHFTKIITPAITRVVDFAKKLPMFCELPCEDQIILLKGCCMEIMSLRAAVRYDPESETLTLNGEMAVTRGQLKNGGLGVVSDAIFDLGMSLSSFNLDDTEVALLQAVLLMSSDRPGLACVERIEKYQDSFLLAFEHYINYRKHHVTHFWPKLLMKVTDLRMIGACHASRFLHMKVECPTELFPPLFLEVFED
Cytochrome P450 3A4 (Homo sapiens), sequence (P08684 whole entry, looked up): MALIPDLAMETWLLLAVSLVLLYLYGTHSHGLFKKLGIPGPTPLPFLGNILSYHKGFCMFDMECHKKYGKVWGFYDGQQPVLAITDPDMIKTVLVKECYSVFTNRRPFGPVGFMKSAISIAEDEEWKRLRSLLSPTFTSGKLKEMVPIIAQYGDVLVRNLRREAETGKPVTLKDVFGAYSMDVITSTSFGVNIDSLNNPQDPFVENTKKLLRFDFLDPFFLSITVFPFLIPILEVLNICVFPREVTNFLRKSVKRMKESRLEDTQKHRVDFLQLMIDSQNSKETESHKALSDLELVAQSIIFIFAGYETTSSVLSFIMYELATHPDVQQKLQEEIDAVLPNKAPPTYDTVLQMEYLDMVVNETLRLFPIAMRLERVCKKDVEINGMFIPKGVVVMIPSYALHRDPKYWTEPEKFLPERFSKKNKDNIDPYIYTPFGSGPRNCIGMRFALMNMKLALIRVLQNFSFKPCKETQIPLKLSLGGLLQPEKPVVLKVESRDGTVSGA

Turning to `C=C(Cl)CCl`, the Potency in [1] is > 92 µM (inactive). Also, the Potency entry in assay [2], in assay [6], in [7], in assay [8], in assay [9] and in assay [10] was “inactive” throughout. Besides, the Potency result in assay [11], in assay [12], in assay [13], in assay [14] and in assay [16] was “inactive” each time. Also, the result in assay [3], in assay [5] and in [20] was inactive. The caspase-3 activation in assay [4] is 1.48% (inactive). Besides, the values for the max response in [15], in assay [17] and in assay [18] were -8.31%, 4.21% and -0.897% (inactive), respectively. Besides, in assay [19], the activity change % (negative = inhibition) is 0.727% (inactive).
In the case of `Oc1cc(Cl)c(Cl)c(Cl)c1Cl`, the Potency in [2] is 31.6 µM (active). The caspase-3 activation in assay [4] is 80.5% (active). For the same molecule, in assay [5], the result was inactive. The Potency entry in [7], in assay [9], in [10], in assay [11], in assay [12] and in assay [14] was “inactive” in each case. The Potency entry in assay [16] is “inactive”.
On to `c1ccc2c(c1)ccc1cc3c(ccc4ccccc43)cc12`, for which the Potency in assay [16] was 39.8 µM (active).
In the case of `Nc1ccc(-c2ccc(N)c(Cl)c2)cc1Cl`, the figures for the Potency in assay [1], in assay [6] and in [8] were 3.05 µM (active), 15.8 µM (active) and 25.1 µM (active), respectively. The Potency entry in [2], in assay [7], in [9], in assay [10], in [12] and in assay [13] was “inactive” throughout. Besides, the Potency entry in assay [16] was “inactive”. Besides, in assay [5], the outcome was inactive. Further, the max response was -2.3% and -7.33% in [17]; -19% (inactive) and -20.8% (inactive) in [18]. In [19], the activity change % (negative = inhibition) was -10.6% (inactive) and -0.523% (inactive).
As to `CCN(N=O)C(N)=O`, the Potency in assay [1] was > 92 µM (inactive). For the same molecule, the Potency result in assay [2], in [6], in assay [7], in assay [8], in [9] and in assay [10] was “inactive” each time. Besides, the Potency entry in assay [11], in assay [12], in [13], in assay [14] and in [16] was “inactive” throughout. For the same molecule, the call in assay [3] and in [20] was inactive. Further, the caspase-3 activation in [4] was 0.577% (inactive). In addition, the max response in [15] is -12%; in [17], -10.6%; in [18] it was -5.46% (inactive). The activity change % (negative = inhibition) in assay [19] was 18.5% (inactive).
As for `[C-]1=CC=CC1.[C-]1=CC=CC1.[Cl-].[Cl-].[Ti+4]`, the Potency result in assay [2], in assay [6], in [8] and in assay [16] was “inactive” in each case. Further, the call in [3], in assay [5] and in assay [20] was inactive.
